Data on 65 compounds can be found in PubChem BioAssay AID364 (The Scripps Research Institute Molecular Screening Center, 2006).

Molecules are shown by their SMILES. The whole screen tested about 3,300 compounds, of which about 50 (2%) were called active.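 The calls were made as follows: active = concentration giving half-maximal inhibition at or below 20 micromolar; inactive = half-maximal concentration above 20 micromolar, or not dose tested.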 Only a sample is shown. Potency and affinity values are given separately.

The nature of this assay: cytotoxicity toward Jurkat T cells, primary screen, cell-based, Jurkat E6.1, NIH starter set (AID 364).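 Also: 100% = cells treated with 4 µM doxorubicin.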 Particulars: Jurkat E6.1 viability, ATP luminescence, 48 h; at 4 µM; hits give high values.
A word on the inhibition: it is the drop in the measured response relative to a control, in per cent. Consider `c1ccc(OCc2nn3c(-c4cccnc4)nnc3s2)cc1`, for which the inhibition was -5.4% (inactive).
For `CN(Cc1ccccc1)c1ncnc2ccc(Br)cc12` the value was 7.2% (inactive); for `Clc1ccc(-n2ncc3c(NCc4cccs4)ncnc32)cc1`, 18.1% (inactive); for `Clc1ccc(-n2ncc3c(NCc4ccccn4)ncnc32)cc1`, 5.5% (inactive).
On to `Oc1ccccc1-c1nc(NCc2ccco2)c2ccccc2n1`, for which the inhibition was -6.1% (inactive).
For `c1ccc(N2CCN(c3nc(NCc4ccco4)c4ccccc4n3)CC2)cc1` the value was 2.5% (inactive); for `CCN(CC)CCCn1c(C)cc2c(c1=O)C(c1ccc(OC)c(OC)c1OC)C(C#N)=C(N)O2` (stereo not given), 1.4% (inactive).
For `CCCOc1cccc(C2/C(=C(/O)c3ccccc3)C(=O)C(=O)N2CCN(C)C)c1` (stereo not given) the value was 2.5% (inactive).
For `O=C(c1coc(=O)c(Br)c1)N1CCOCC1`, the inhibition was 7.3% (inactive).
For `COc1cccc(-c2nc(N3CCCCC3C)c3ccccc3n2)c1O` (stereo not given) the value was -2% (inactive); for `Cc1nc(NS(=O)(=O)c2ccccc2)sc1NC(=O)OCCN(C)C`, 9.6% (inactive); for `COC(=O)C1=C(N)Oc2cc(C)oc(=O)c2C1c1ccncc1` (stereo not given), -9.1% (inactive).
For `O=C(O)CCc1nn2cc(-c3ccccc3)nc2[nH]c1=O` the value was -5.8% (inactive); for `Cc1cc(C)n(CC(=O)c2ccccc2)c(=O)c1C#N`, -17.6% (inactive).
For `O=c1[nH]c2sc3c(c2c(=O)n1Cc1ccccc1)CCC3` the value was 1.3% (inactive); for `COc1cccc(C2=CC(c3ccc(N(C)C)cc3)n3nnnc3N2)c1` (stereo not given), -9.6% (inactive); for `COc1ccc(C2=CC(c3cccc(OC)c3)n3nnnc3N2)cc1` (stereo not given), -8.6% (inactive).
In the case of `Cc1nc(SC2C=CS(=O)(=O)C2)n[nH]1` (stereo not given), the inhibition was -8.6% (inactive).
Take `CCCCNC1=C(Br)C(=O)CC(C)(C)C1`: the inhibition is -3.7% (inactive).
For the compound `Cn1c(Cn2cnc3ccccc32)nc2ccccc21`, the inhibition was 2.8% (inactive).
For `CC(C(=O)N1CCOCC1)N1C(=O)c2ccccc2C1=O` (stereo not given) the value was -0.7% (inactive).
On to `OCCNc1ncnc2c1c(-c1ccccc1)c(-c1ccccc1)n2Cc1ccco1`, for which the inhibition was 11.5% (inactive).
Consider `O=c1c(C=NCCCn2ccnc2)c(-c2ccccc2)[nH]n1-c1nc2ccccc2s1`, for which the inhibition was -4.4% (inactive).
For `CCCOc1cccc(CN2CCCCC2c2cccnc2)c1` (stereo not given) the value was 0.8% (inactive).
For `CNC(=O)C1CC(=O)N(Cc2ccccc2)C(=Nc2ccc(OC)cc2)S1` (stereo not given) the value was -6.1% (inactive); for `CCCCOC(=O)Nc1ccc(S(=O)(=O)Nc2nc(C)cc(C)n2)cc1`, 6.7% (inactive); for `CCCCOC(=O)CCc1nc2ccccc2[nH]1`, 0.2% (inactive).
As to `CCOc1ccc2nc(SCC(=O)Nc3ncccn3)[nH]c2c1`, the inhibition is -1.3% (inactive).
For `COCCNc1oc(-c2ccc(Cl)cc2)nc1C#N`, the inhibition was 2.9% (inactive).
For `CCN(CC)CCCN1C(=O)C(=O)/C(=C(/O)c2ccc(C)cc2)C1c1ccccn1` (stereo not given) the value was -5.6% (inactive); for `CCCNc1ncnc2c1cnn2-c1ccc(OC)cc1`, -3.3% (inactive).
For `CCOc1ccc(CC2CC(=O)NC2=O)cc1` (stereo not given) the value was -9.7% (inactive); for `Cc1cn([C@H]2C=C[C@@H](CO)O2)c(=O)[nH]c1=O`, -6.6% (inactive); for `Cc1cn([C@H]2C[C@H](N=[N+]=[N-])[C@@H](CO)O2)c(=O)[nH]c1=O`, 0.1% (inactive).
For `Cn1cc(C(=O)NCN2CCCCC2)c2ccccc21` the value was -0.4% (inactive); for `CC(C)c1nc(NCC2CCCO2)c(C#N)c2c1COC(C)(C)C2` (stereo not given), 9.3% (inactive); for `Nc1nnnn1/N=C/c1ccco1`, 8% (inactive).
Turning to `CCc1nc(N2CCCC2)c(C#N)c2c1CCCC2`, the inhibition was 2.4% (inactive).
For `COc1ccc(Nc2oc(-c3cccs3)nc2C#N)cc1` the value was 9.1% (inactive); for `COc1ccc(N2CC(=O)N(c3ccc(OC)c(OC)c3)CC2=O)cc1OC`, -0.2% (inactive); for `O=C1CCCN1c1ccc(S(=O)(=O)NCc2ccco2)cc1`, 7.4% (inactive).
For `NC(=O)c1cc(-c2ccccc2)nc(Oc2ccccc2)n1` the value was 16.2% (inactive).
For `CC(C)Oc1ccc(/C(O)=C2/C(=O)C(=O)N(CCN3CCOCC3)C2c2ccccc2)cc1` (stereo not given) the value was -8.3% (inactive); for `CCOc1cc(CN2CCOCC2)cc(C(C)=O)c1`, 3.2% (inactive).
Consider `Cn1c(N)c(C#N)c(C#N)c1-c1ccccc1`, for which the inhibition is -0.9% (inactive).
For `CCCCCOC(=O)Cc1c(C)nc(-c2ccccc2)[nH]c1=O` the value was 3.9% (inactive).
Take `COc1ccc(C(=O)CCN2CCCCCC2)cc1`: the inhibition is -4.7% (inactive).
For `COc1ccc(C(O)C(CN2CCOCC2)c2ccccc2)cc1` (stereo not given) the value was -2.1% (inactive); for `CCCCCCSC1=C(C#N)C(c2ccccc2)CC(=O)N1` (stereo not given), -7% (inactive); for `C=C(C)CSC1=C(C#N)C(c2ccsc2)CC(=O)N1` (stereo not given), 8.6% (inactive).
As for `CN1C2C=C3C(C#N)=C(N)C(C#N)(C#N)[C@@H](c4ccc(Cl)cc4)[C@@H]3C1CC2` (stereo not given in full), the inhibition is 1.6% (inactive).
For `CCOc1cccc(C2C(C#N)=C(N)Oc3cc(C)oc(=O)c32)c1OCC` (stereo not given) the value was -9.9% (inactive).
`O=C(NCc1cccnc1)NC(C(F)(F)F)C(F)(F)F`: the inhibition is -8.9% (inactive).
For `CCC(NC(=O)Nc1nccs1)(C(F)(F)F)C(F)(F)F` the value was -5% (inactive); for `CCSc1nnc(NC(=O)NC(CC)(C(F)(F)F)C(F)(F)F)s1`, -11.5% (inactive).
For `O=C(NCC(F)(F)F)Nc1nnc(C(F)(F)F)s1` the value was -6.7% (inactive); for `CC(NC(=O)Nc1nccs1)(C(F)(F)F)C(F)(F)F`, -6.2% (inactive).
For `COCCCn1c(C)nc2c(c1=O)c1nc3ccccc3nc1n2CCc1ccccc1` the value was 4.1% (inactive); for `CC1CCCCN1C(=O)C12CCC(C)(/C(=N/O)C1)C2(C)C` (stereo not given), -9.3% (inactive); for `CCOC(=O)C1=C(N)c2ccccc2CC1C(C)C` (stereo not given), 7% (inactive).
In the case of `COc1cc(C2C(C#N)=C(N)Oc3cc(C)n(CCN4CCOCC4)c(=O)c32)cc(OC)c1OC` (stereo not given), the inhibition was -2.9% (inactive).
For `COc1cccc(C2C(C#N)=C(N)Oc3cc(C)[nH]c(=O)c32)c1OC` (stereo not given) the value was 7.3% (inactive).
For `COc1ccc(-c2cc3nc4n(c(=O)c3s2)CCOC4)cc1` the value was 4.7% (inactive).
For `COc1cc(NC(=O)NC(C)(C(F)(F)F)C(F)(F)F)cc(OC)c1OC` the value was -6.8% (inactive); for `OCCOCCNc1ncnc2c1cnn2-c1ccc(Cl)cc1`, 3.8% (inactive).
